In ChEMBL document CHEMBL4513216, “Probing the Open Global Health Chemical Diversity Library for Multistage-Active Starting Points for Next-Generation Antimalarials” (ACS Infect Dis, 2020) one finds INHIBITION data, which are given here for 32 compounds.

Hit rate of the full screen: of about 69,000 compounds, about 8,600 (12%) showed an effect of 50% or more. This excerpt belongs to a sample that is enriched for strong results.

This assay relates to Plasmodium berghei. Briefly: Screen against P. berghei liver stage (PbLuc), transformed with Luciferase, at 10uM. It counts as functional, HepG2. The following applies: tested at 10 uM.
Turning to `c1cnnc(N2CCCC(NCc3cccc4c3OCCCO4)C2)c1` (configuration not stated), the INHIBITION was found to be 11.9%.
Then `CC(C)Nc1nc2c(cc1C(=O)NCC1CC1)CCN(C)CC2`, with 34.1%; and `CC(C)c1nccc(CN2CCCC(O)(CN(C)C)C2)n1` (configuration not stated), with 7.92%.
`O=C(NCCc1ccccc1)N1CC[C@@H]2CNS(=O)(=O)[C@@H]2CC1`: the INHIBITION was 23.1%.
As to `Cn1cccc1C(=O)NCc1cnc2n1CCN(CC1CCOCC1)C2`, the INHIBITION was 20.4%.
As for `CN(C)c1nccc(N2CCO[C@H]3CN(Cc4ccco4)C[C@H]32)n1`, the INHIBITION came out at -23.4%.
Regarding `CC(C)Cc1nc(CN2CCc3onc(-c4cccc(F)c4)c3C2)no1`, the INHIBITION came to 82.5%.
Regarding `Cc1nc(CNC(=O)Nc2c(C)n[nH]c2C)cs1`, the INHIBITION is on record as 19.9%.
As for `CN(C)CCN1C2(CCN(Cc3nccs3)C2)c2ccccc2S1(=O)=O` (configuration not stated), the INHIBITION stood at 80%.
As to `Cc1nc(NC(=O)c2c(-n3cnnn3)sc3c2CCCC3)sc1C`, the INHIBITION came out at 93.7%.
Turning to `CC(=O)NCCCNCc1c(C)nn(CC(C)C)c1N(C)C`, the INHIBITION is 61.1%.
Regarding `CCOc1ccc(C(=O)N(Cc2cnn(C)c2)C(C)C)cc1OCC`, the INHIBITION was 27.8%.
On to `Cn1ccnc1CN1CCC(Cc2ccccn2)CC1`, for which the INHIBITION worked out at 38.2%.
In the case of `CNC(=O)CN1CCCC12CCN(C(=O)c1ccoc1)CC2`, the INHIBITION is 56.8%.
Then `O=C(C1CC1)N1CCOC2(CCNCC2)C1`, with 36.7%; and `COCC1N(C(=O)c2ccc3c(c2)OCCCO3)C2CCC1(O)CC2` (configuration not stated), with -35.3%.
Regarding `COCC(=O)N(Cc1cccc(C)c1)Cc1ccccc1OC`, the INHIBITION was determined as 51.7%.
For `O=C1CC2(CCCCN2C(=O)c2ccccc2)CN1CC1CC1` (configuration not stated), the INHIBITION was 29.7%.
Turning to `CNS(=O)(=O)c1c(C)sc2ccccc12`, the INHIBITION was -77.9%.
Turning to `CN1CCN(Cc2cccnc2)C2(CCN(Cc3ccoc3)C2)C1=O` (configuration not stated), the INHIBITION is listed as -24.9%.
Then `O=C(Nc1nnc(N2CCCCC2)[nH]1)c1cccs1`, with -20.6%.
For `COCCCN1CCN(CC2CCCO2)CC1` (configuration not stated), the INHIBITION is 17.5%.
`Cc1sc(NC(=O)CN(C)CCOc2cccc(F)c2)c(C)c1C`: the INHIBITION is reported as 9.14%.
Consider `CCN1CCn2c(C)cnc2C12CCN(C(=O)CC(C)C)CC2`, for which the INHIBITION is -0.182%.
On to `CCn1c(Cn2cncn2)nnc1C1CCN(Cc2cccnc2)CC1`, for which the INHIBITION came to -50.8%.
With `CC(C)(C)c1ncc(C(=O)NCCSc2ccccn2)c(O)n1`, the INHIBITION worked out at 69.1%.
With `COCCOCC(=O)N(Cc1cccc(C)c1)C(C)C`, the INHIBITION worked out at 5.94%.
For `OC1(CNCCCN2CCc3ccccc32)CCNC1` (configuration not stated), the INHIBITION came to 30.7%.
In the case of `Cc1ccc(-c2nnc(SCC(=O)O)n2-c2ccc(C)cc2)cc1`, the INHIBITION is reported as 33.5%.
Regarding `Cc1cc2c(=O)n3c(nc2s1)CCN(C(=O)c1ccncc1)CC3`, the INHIBITION was determined as 19.9%.
Turning to `CCCn1ccnc1CN1CCN(C2CCOCC2)CC(C(N)=O)C1` (configuration not stated), the INHIBITION turned out to be 20.8%.
Then `Cn1cc(S(=O)(=O)NCc2ccc(F)cc2)cn1`, with 24.175%.
